The results in this text go back to PubChem BioAssay AID686978 (National Center for Advancing Translational Sciences (NCATS), 2013).

The structures appear in SMILES notation. Among all 420,000 compounds or so, about 64,000 (15%) were called active. Another 27% or so got no clear call; they are omitted. The call rests on the fitted dose curve; in most records, active means well fitted inhibition curve with a large enough effect; inconclusive means small, poorly fitted or top-dose-only effect; inactive means flat fitted curve, though single readings scatter. These entries were drawn from the full list. Where a call stands in place of a potency, no number is given.
Potency means the concentration at half of the fitted maximal effect.

The nature of this experiment: qHTS for Inhibitors of human tyrosyl-DNA phosphodiesterase 1 (TDP1): qHTS in cells in absence of CPT. Further: nearly all actives have a fitted effect of over 55% in size. Conditions: DT40 Tdp1-/- hTDP1 cells, no CPT, ATP luminescence, 48 h; activity change, negative = growth inhibition: at 46.2 µM (top of the series). In a few lines: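 Seeded 400 DT40-hTDP1 cells/well (vehicle DMSO, no 20 nM CPT); pinned compounds; ≥48 hr at 37 °C; CellTiter-Glo luminescence as viability measure.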
Background: Quantitative high-throughput screening tests each substance at several concentrations.
Take `CC12CN3CCN(CC(C3)/C1=N\NC(=O)c1ccccc1N)C2`: the Potency result is “inactive”.
Next, `CCCOC(=O)c1cc2ccccc2oc1=O`: “inactive”.
Next, `COc1ccc(N2CCN(C(=O)COC(=O)c3cccc(S(=O)(=O)Nc4ccccc4OC)c3)CC2)cc1`: 20.6 µM (active); `O=C(Nc1c(Br)cc2c(c1Br)Cc1ccccc1-2)C(F)(F)F`: “inactive”; `COCCN1C(=O)C(=O)/C(=C(/O)c2ccc(S(=O)(=O)N3CCCCC3)cc2)C1c1ccc(OC)c(OC)c1` (stereo not given): “inactive”.
Next, `CCOc1ccc(CCNC(=O)COC(=O)C2CCN(c3ccc(C(F)(F)F)cn3)CC2)cc1OCC`: “inactive”.
For `C#CCOCCOCCOCCNc1nc(N2CCN(C(=O)Cn3cc(CCCCN)nn3)CC2)nc(N2CCN(C(=O)[C@H](CCCCN)n3cc(CCC(=O)O)nn3)CC2)n1`, the Potency result is “inactive”.
For `O=C(Nc1cccc(C(=O)N2CCCC2)c1)c1ccccc1`, the Potency result was “inactive”.
Under `Brc1nc2ncnc(NCc3ccco3)c2[nH]1` stands “inactive”.
Under `O=C(Nc1cccnc1)c1cc2cc(Br)ccc2oc1=O` stands “inactive”; under `COc1cccc(-n2c(=O)c3c(C)c(C(=O)N(C)C)sc3n(CC(=O)NCCc3ccc(OC)c(OC)c3)c2=O)c1`, “inactive”.
On to `OC[C@@H]1CN(C2CCCC2)C[C@H](n2cnc3c(NC4CCC4)ncnc32)O1`, for which the Potency entry was “inactive”.
Next, `CS(=O)(=O)Nc1cccc(-c2cncnc2Nc2ccccc2)c1`: “inactive”.
Under `Cc1ccc(N(C(=O)Cc2cccs2)C(C(=O)NCC2CCCO2)c2ccncc2)cc1` (stereo not given) stands “inactive”; under `CCCCNC(=O)CCn1c(=S)[nH]c2cc3c(cc2c1=O)OCO3`, “inactive”.
For `COc1cccc(C(=O)Nc2ccc(N3CCN(C(=O)c4ccco4)CC3)cc2)c1`, the Potency was 11.6 µM (active).
Regarding `Cc1ccc(-c2csc(NNC(=O)c3ccccc3)n2)cc1`, the Potency is 5.17 µM (active).
Consider `CCC(C(=O)Nc1ccc2c(c1)OCCO2)c1ccccc1` (stereo not given), for which the Potency result is “inactive”.
Consider `Cc1cc(C)cc(C(=O)NCC(=O)OCC(=O)N2CCCCC2)c1`, for which the Potency entry was “inactive”.
Regarding `CCN(CC)C(=O)[C@H]1C[C@H](CC(=O)NCC23CC4CC(CC(C4)C2)C3)C(=O)N2CCc3c([nH]c4cc(CCC(=O)N(C)C)ccc34)[C@]12C`, the Potency was 18.4 µM (active).
On to `CCN(Cc1ccncc1)C(=O)CCc1ccccc1`, for which the Potency result is “inactive”.
Under `COc1ccc(C(=O)C2CCCN(C(=O)c3ccc(OC)o3)C2)c(C)c1` (stereo not given) stands 16.4 µM (active).
Next, `COc1ccc(C(=O)Nc2ccc(S(=O)(=O)Nc3onc(C)c3C)cc2)cc1OC`: “inactive”; `O=c1c(-c2ccccc2Cl)c[nH]n1-c1ccccc1`: “inactive”.
Regarding `CCN(CC)CCOc1ccc2c(c1)C(=NNC(=O)c1ccccn1)c1cc(OCCN(CC)CC)ccc1-2`, the Potency was 3.26 µM (active).
Consider `COc1ccc(N2C(=O)C(O)C2c2ccc(C)cc2)cc1` (stereo not given), for which the Potency entry was “inactive”.
Next, `N#C/C(=C/c1ccc(-c2ccccc2[N+](=O)[O-])o1)C(=O)NCCN1CCCCC1`: “inactive”.
For `Cn1c(SCC(=O)N2CCCc3ccccc32)nc2ccccc2c1=O`, the Potency was 9.2 µM (active).
Next, `CCOc1ccccc1/C=c1\sc2nc(-c3ccco3)nn2c1=O`: “inactive”; `COc1ccc(CC(=O)NC(C)CCc2ccccc2)cc1` (stereo not given): “inactive”.
